Several values for one entry are separate records, joined by “and”; a condition that tells them apart may be missing. Equal entries are not always repeated. Activity calls are given as the source filed them. Unless noted, the rule behind the calls is not given here.
Experiments:
[1] = hESC survival regulators, cell-based (AID 493140); details: human embryonic stem cell survival screen; stronger effect = higher value;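 note: cells exposed to compounds for four days before counting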
[2] = test system: Aerobactin synthetase IucA (Klebsiella pneumoniae); test: IucA aerobactin synthetase inhibitors, biochemical, Tocris library, absorbance (AID 1345561); details: purified IucA enzyme assay, absorbance (OD) read-out; stronger effect = lower value;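 tested at 8 µM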;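 note: 100% = enzyme without compound and 0% = no enzyme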
[3] = sensitizers of A549 cells to miR-34 induction, primary screen, imaging, A549 dox-inducible miR-34, nuclei and caspase counts (AID 1347080;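 active = compounds whose cell count with miR-34 switched on is under 0.7 times the count with it off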); details: A549 miR-34 inducible, Hoechst nuclei count, 48 h
[4] = inhibitors of Cryptococcus chitosan production, flow cytometry, Cibacron Brilliant Red staining (AID 1347148); details: Cryptococcus neoformans chitosan, stronger effect = lower value; at 10 µM unless noted;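 note: compound exposure lasted three days at 37 degrees C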
[5] = survival rescue of mitochondrial mutant cells in low glucose, primary screen, MELAS cybrids, Rieske KO mouse fibroblasts, CellTiter-Glo (AID 1508586;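 active = mean z-score across replicates of 1.96 or higher in either the MELAS or the Rieske mutant cell line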;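 note: z relative to plate mean and SD of compound and empty wells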)
[6] = viability rescue of complex I mutant cybrids, primary screen, cell-based, galactose medium, ATP luminescence (AID 1645843;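 active = z-score of at least 1.8 in each of two replicates, scored against plate mean and spread of sample wells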;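 note: positive z means more ATP and so rescue of galactose-driven cybrid death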); details: complex I mutant cybrid cells, 72 h, stronger effect = higher value
[7] = circadian clock period modulators, cell-based, LOPAC library, luminescence reporter (AID 2774); details: circadian reporter cells, at 7 µM, actives lie on both sides;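 note: values are relative to mean of DMSO wells on each plate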
[8] = test system: Hepatitis C virus NS3 helicase; test: HCV NS3 helicase inhibitors, primary screen, biochemical, fluorescence polarization, LOPAC1280 library (AID 687035; in the data active = inhibition above about 37%); details: Purified HCV NS3 helicase, Cy5-dT15 ssDNA binding fluorescence polarization; stronger effect = higher value; concentration not given here
[9] = Cy5 fluorescence quenching or enhancement artefacts, artefact control for HCV NS3 helicase inhibitor project, biochemical, LOPAC1280 (AID 687037); details: Cy5-DNA-NS3h complex fluorescence interference counterscreen
[10] = phospholipid biosynthesis inhibitors in animal cells, primary screen, cell-based, LOPAC library, screen 4 (AID 1347384); details: phospholipid biosynthesis inhibition screen, at 10 µM
[11] = stronger effect = lower value, cell number ratio, induced over uninduced
[12] = measured here: relative caspase fold change +Dox/-Dox
[13] = measured here: total cells with miR-34 induction, stronger effect = lower value
[14] = measured here: total cells without miR-34 induction
[15] = MELAS cybrid survival, CellTiter-Glo 48 h, stronger effect = higher value
[16] = Rieske KO mouse fibroblast survival, CellTiter-Glo 72 h

Row | SMILES | survival [1] | remaining activity [2] | fold change [3, 11] | fold change [3, 12] | cell count [3, 13] | cell count [3, 14] | fold fluorescence [4] | z-score [5, 15] | z-score [5, 16] | z-score [6] | period change [7] | inhibition [8] | fluorescence ratio (interference) [9] | outcome [10]
1 | Cc1ccc(-c2nn(C(C)(C)C)c3ncnc(N)c23)cc1 | 82.2 (inactive) | 109% (inactive) | 1.15 (inactive) and 0.969 (inactive) and 1.02 (inactive) | 0.8 and 0.845 and 0.764 | 850 and 2400 and 3230 | 738 and 2480 and 3170 | 12.9 [at 177.7 µM] (inactive) | 0.565 (inactive) | -0.238 | 0.19 (inactive) | – | – | – | –
2 | COCc1nc2c([nH]1)c(=O)n(C)c(=O)n2CC(C)C | – | 101% (inactive) | 1.1 (inactive) and 0.916 (inactive) and 0.973 (inactive) | 1 and 1.13 and 0.871 | 11000 and 5700 and 9180 | 10000 and 6220 and 9430 | 4.02 [at 187.8 µM] (inactive) | – | – | 0.515 (inactive) and -0.165 (inactive) | -0.19 h (inactive) | -4% (inactive) | 0.9 (inactive) | inactive
3 | CC(C)(C)n1nc(-c2ccc(Cl)cc2)c2c(N)ncnc21 | 53.1 (inactive) | 92.2% (inactive) | 1.17 (inactive) and 0.851 (inactive) and 0.882 (inactive) | 0.727 and 0.97 and 0.665 | 797 and 2420 and 4980 | 682 and 2850 and 5640 | 4.87 [at 165.7 µM] (inactive) | 0.749 (inactive) | -0.167 | 1.28 (inactive) | – | – | – | –
4 | Cn1cc(C(=O)OCC2CCN(CCNS(C)(=O)=O)CC2)c2ccccc21 | – | 123% (inactive) | 1.06 (inactive) and 0.932 (inactive) | 1.51 and 0.946 | 9310 and 9140 | 8780 and 9810 | – | – | – | -0.825 (inactive) and -0.425 (inactive) | 0.07 h (inactive) | -1% (inactive) | 1 (inactive) | inactive
5 | CCCCCCCC/C=C\CCCCCCCC(=O)NCCc1ccc(O)c(O)c1 | 98 (inactive) | 113% (inactive) | 0.822 (inactive) and 1.01 (inactive) and 1 (inactive) | 1.55 and 1.58 and 0.782 | 4510 and 5800 and 5520 | 5490 and 5740 and 5510 | – | – | – | -1.38 (inactive) and -0.82 (inactive) | 0.16 h (inactive) | -3% (inactive) | 1 (inactive) | inactive
6 | COc1ccccc1N1CCN(CCN2C(=O)CC3(CCCC3)CC2=O)CC1 | – | 96.2% (inactive) | 1.01 (inactive) and 0.904 (inactive) and 0.921 (inactive) | 1.78 and 0.65 and 0.553 | 10300 and 7050 and 8240 | 10200 and 7800 and 8940 | – | -0.152 (inactive) | -0.237 | -0.235 (inactive) and -0.615 (inactive) | -0.035 h (inactive) | -5% (inactive) | 1 (inactive) | inactive
7 | CCCCCCCC/C=C\CCCCCCCC(N)=O | 102 (inactive) | 107% (inactive) | 0.955 (inactive) and 0.909 (inactive) and 1 (inactive) | 1.2 and 0.885 and 0.621 | 5390 and 5900 and 8530 | 5650 and 6490 and 8490 | 4.91 (inactive) | – | – | -0.84 (inactive) | – | – | – | –

Source: PubChem BioAssay
